# Data published in PubChem BioAssay (EPA / NIEHS).
# Records with an inconclusive call do not appear. Calls of active or inactive are those of the source. The calls were made as follows: active = hit-call score of the fitted dose curve at least 0.9, where 1 is the maximum; inconclusive = response in the unintended direction; inactive = score below 0.9.
# Assay: Tanguay_ZF_120hpf_AXIS_legacy: (Legacy) Oregon State University Tanguay Lab 120 Hour Post-fertilization zebrafish Assay for Body Axis Malformation (AID 2283635);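 as to AC50: potency for an increased fraction of larvae scored with body axis malformation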
# How it was run: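 Binary scoring of axis defects at 120 hpf under brightfield, fitted positive versus DMSO. Tropical 5D embryos, chorion removed by pronase at 4 hpf, were singly exposed in sealed, dark plates at 28C from 6 hpf; DMSO 0.64% final.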
Structure (SMILES),outcome,AC50
Cc1cc(-c2ccc(N)c(C)c2)ccc1N,inactive,
CCOC(=O)C(O)(c1ccc(Cl)cc1)c1ccc(Cl)cc1,inactive,
ClC(Cl)=C(c1ccc(Cl)cc1)c1ccc(Cl)cc1,inactive,
NS(=O)(=O)C(F)(F)C(F)(F)C(F)(F)C(F)(F)C(F)(F)C(F)(F)C(F)(F)C(F)(F)F,inactive,
CC(c1ccc(O)cc1)(c1ccc(O)cc1)c1ccc(O)cc1,inactive,
CN(C)CCO,inactive,
c1cc2ccc3cccc4ccc(c1)c2c34,inactive,
CCC(C)(c1ccc(O)cc1)c1ccc(O)cc1,,46.9 µM (active)
ClC1=C(Cl)[C@]2(Cl)[C@@H]3[C@@H](Cl)[C@H]4O[C@H]4[C@@H]3C1(Cl)C2(Cl)Cl,inactive,
Oc1ccc(C(c2ccc(O)cc2)(C(F)(F)F)C(F)(F)F)cc1,,58.3 µM (active)
C=CC(=O)NCNC(=O)C=C,inactive,
Cc1ccc(O)c(C)c1,inactive,
CC(C)(O)C(=O)Nc1ccc([N+](=O)[O-])c(C(F)(F)F)c1,,6.35 µM (active)
C[C@]12CCC(=O)C=C1CC[C@@H]1[C@@H]2CC[C@]2(C)C(=O)CC[C@@H]12,,40.2 µM (active)
CC(C)C(=O)OCC(C)(C)C(OC(=O)C(C)C)C(C)C (stereo not given),inactive,
O=NN(c1ccccc1)c1ccccc1,inactive,
O=C(N[C@H]1CN2CCC1CC2)c1cc2ccoc2cn1,inactive,
CO/C=C(/C(=O)OC)c1ccccc1COc1cccc(C(F)(F)F)n1,,6.06 µM (active)
CCC(C)c1cc([N+](=O)[O-])cc([N+](=O)[O-])c1O (stereo not given),inactive,
COS(=O)(=O)OC,inactive,
Nc1ccc(-c2ccc(N)cc2)cc1,inactive,
Cc1cccc([N+](=O)[O-])c1,inactive,
O=C(O)C(F)(F)C(F)(F)C(F)(F)C(F)(F)C(F)(F)C(F)(F)C(F)(F)C(F)(F)F,inactive,
CCCCCCCCCC[N+](C)(C)CCCCCCCCCC,inactive,
CC(C)(c1ccccc1)c1ccc(O)cc1,inactive,
ClC1=C(Cl)[C@]2(Cl)[C@@H]3[C@H]4C[C@H]([C@@H]5O[C@H]45)[C@@H]3[C@@]1(Cl)C2(Cl)Cl,,45.4 µM (active)
Clc1ccc(Cl)cc1,inactive,
Oc1c(Cl)c(Cl)c(Cl)c(Cl)c1Cl,inactive,
O=C(NC(=O)c1c(F)cccc1F)Nc1cc(Cl)c(OC(F)(F)C(F)F)c(Cl)c1,inactive,
Clc1ccc(C(c2ccccc2Cl)C(Cl)(Cl)Cl)cc1 (stereo not given),inactive,
